Source: PubChem BioAssay
A selection: hits, their analogues and other compounds. The true share with any hit is near 5.4%.
CtBP-E1A inh: qHTS Assay for Inhibitors of the CtBP/E1A Interaction | activity change, % (no concentration beside the values) | AlphaScreen GST-E1A/His-CtBP binding, 1536-well; active compounds read low | 0.49% of 340,000 active; in the data active = activity change below about -65%; inconclusive = mostly about -30% to -63%; note: % is set by controls: 0 for no effect and ±100 for the full control effect
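Homogeneous bead-based format: GST-tagged E1A captured on glutathione donor beads, His-tagged CtBP on nickel acceptor beads; compounds precede bead addition by 2 h at 37 °C.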
Six1-Eya2 inh: qHTS Assay for Inhibitors of the Six1/Eya2 Interaction. Homeobox protein SIX1 (Homo sapiens) + Protein phosphatase EYA2 (Homo sapiens), …. AlphaScreen GST-Six1/His-Eya2 binding, biochemical; active compounds read low. activity change, % (concentration not given with the values). 0.56% of 360,000 active; in the data active = activity change below about -65%; inconclusive = mostly about -30% to -63%; note: % is set by controls: 0 for no effect and ±100 for the full control effect
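AlphaScreen luminescence read after one hour at 37 °C in darkness. Pin-transferred compounds met GST-Six1 and His-Eya2 protein (5X stock 250 nM/500 nM) plus glutathione donor and Ni-chelate acceptor beads (5X, 50 ug/mL).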
VP16 counter: VP16 counterscreen qHTS for inhibitors of ROR gamma transcriptional activity | AID 2546, 2010 | Potency, µM (top dose mostly 53.6 µM), inactives show top-dose activity, negative = inhibition, most hits filed as inhibitors | Drosophila S2 Gal4-VP16 UAS-luciferase, luminescence, 20 h | 3.5% of 310,000 active;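 note: Gal4-VP16 expression switched on by copper sulfate through the metallothionein promoter; potency is the fitted concentration of half-maximal effect; % is set by controls: 0 for no effect and ±100 for the full control effect; nearly all actives have a fitted effect of over 50% in size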
p53 reactivator: qHTS assay for re-activators of p53 using a Luc reporter; 0.063% of 320,000 active; Potency, µM (series often up to 92.2 µM), for the others: at the top dose activity change, positive = activation, hits mostly activators; H1299 p53-A138V BP100-luciferase reporter, luminescence, 24 h; note: potency is the fitted concentration of half-maximal effect; % of control where 0% means no effect; nearly all actives have a fitted effect of over 45% in size
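p53-null H1299 cells stably carrying temperature-sensitive p53-A138V and a BP100-luciferase reporter were pinned with compounds (4-point, 1:5 series) and held 24 hrs at 37 deg C. Luminescence was read 10 min after detection reagent.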
RORg inh: qHTS for inhibitors of ROR gamma transcriptional activity; Drosophila S2 Gal4-RORgamma UAS-luciferase reporter, 20 h; Potency, µM (highest dose often 53.6 µM), for the others: at the top dose activity change, negative = inhibition, hits mostly inhibitors; 5.4% of 310,000 active; note: potency is the fitted concentration of half-maximal effect; % is set by controls: 0 for no effect and ±100 for the full control effect; nearly all actives have a fitted effect of over 60% in size
Target sequence (P51450 whole entry, looked up, the tested form may be a part): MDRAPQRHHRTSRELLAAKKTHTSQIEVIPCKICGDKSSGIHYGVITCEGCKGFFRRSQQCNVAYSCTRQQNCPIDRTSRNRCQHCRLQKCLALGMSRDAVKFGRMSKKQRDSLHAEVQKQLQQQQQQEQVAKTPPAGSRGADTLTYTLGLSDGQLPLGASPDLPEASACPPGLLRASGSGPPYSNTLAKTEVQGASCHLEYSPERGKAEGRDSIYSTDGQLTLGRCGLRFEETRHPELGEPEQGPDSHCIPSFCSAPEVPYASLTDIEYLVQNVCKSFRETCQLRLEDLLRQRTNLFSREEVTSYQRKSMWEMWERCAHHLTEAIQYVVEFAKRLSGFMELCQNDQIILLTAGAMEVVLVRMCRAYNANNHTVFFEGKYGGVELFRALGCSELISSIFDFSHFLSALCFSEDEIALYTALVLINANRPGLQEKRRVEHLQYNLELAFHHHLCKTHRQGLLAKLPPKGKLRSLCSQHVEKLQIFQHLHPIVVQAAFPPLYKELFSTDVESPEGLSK
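ROR gamma transcriptional activity was tracked as Gal4-UAS luciferase output in stably transfected Drosophila Schneider cells, with compound added 1 hr before 700 uM copper sulfate induction and a 20 hr ambient-temperature incubation.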
* marks the source's active call; other numbers are inactive results; [ ] = dose if it differs, or a comment. Unless noted, calls come from the whole dose curve; as a rule, active = well fitted curve in the direction sought with a large enough effect; inconclusive = small, poorly fitted or top-dose-only effect, or another doubt; inactive = no such curve, though single readings can be large; an effect the other way counts as inactive or inconclusive.

For CNC(=S)Nc1ccc([N+](=O)[O-])c(C)c1 the results were CtBP-E1A inh 2.9, Six1-Eya2 inh 8.2, VP16 counter inconclusive, p53 reactivator -2.1% and RORg inh 10µM*.
CC[C@H](C)[C@H](NC(=O)[C@H](CCCNC(=N)N)NC(=O)[C@@H]1CCCN1C(=O)[C@H](Cc1ccccc1)NC(=O)[C@H](Cc1cnc[nH]1)NC(=O)[C@H](CCCNC(=N)N)NC(=O)[C@@H](NC(=O)[C@H](C)NC(=O)[C@H](CCC(=O)O)NC(=O)[C@H](CC(N)=O)NC(=O)[C@@H](N)CCCCN)C(C)C)C(=O)N[C@@H](Cc1c[nH]c2ccccc12)C(=O)N[C@@H](CC(C)C)C(=O)O was read as VP16 counter 2.5% and RORg inh -0.5%.
For CCc1nnc(NC(=O)C2c3ccccc3Oc3ccccc32)s1 the results were CtBP-E1A inh 21.4, Six1-Eya2 inh 22.7, VP16 counter inconclusive, p53 reactivator -9.8% and RORg inh 11.2µM*.
For N#CC1(O)CCCCC1 the results were VP16 counter -6.3% and RORg inh 22.8%.
For CC(C(=O)N1CCN(C(=O)c2ccco2)CC1)n1sc2ccccc2c1=O (stereo not drawn) the results were CtBP-E1A inh 3.8, Six1-Eya2 inh -1.0, VP16 counter inconclusive, p53 reactivator 24.8% and RORg inh 17.4%.
`COc1ccc(C(C(=O)NC(C)(C)C)n2c(=O)c(-c3ccccc3)nc3ccccc32)cc1` (stereo not drawn) gave CtBP-E1A inh 0.0 and Six1-Eya2 inh -10.2.
COc1ccc2nc3ccccc3nc2c1N was read as CtBP-E1A inh inconclusive, Six1-Eya2 inh inconclusive, VP16 counter 15.8µM*, p53 reactivator -2.2% and RORg inh inconclusive.
For Cc1cccc2nc(CSc3ccc(Cl)cc3)cn12 the results were CtBP-E1A inh -0.3, Six1-Eya2 inh 0.7, VP16 counter inconclusive, p53 reactivator 6.6% and RORg inh 7.94µM*.
`COc1cccc(CNC(=S)Nc2cc(C)ccc2C)c1` gave CtBP-E1A inh -5.5, Six1-Eya2 inh -1.9, VP16 counter 6.31µM*, p53 reactivator 0.6% and RORg inh 3.16µM*.
`COc1cccc2cc(-c3nc4ccccc4[nH]3)c(=O)oc12` gave CtBP-E1A inh -4.9, Six1-Eya2 inh 6.5, VP16 counter -12.9% and RORg inh 37.8%[1.91 µM].
Screening CCN1CCN(c2ccc(Nc3ccnc4ccccc34)cc2)CC1 returned CtBP-E1A inh -24.1, Six1-Eya2 inh -7.9 and p53 reactivator -4.2%.
`COc1ccc(C(=O)NC(=S)Nc2cccnc2)cc1[N+](=O)[O-]` gave CtBP-E1A inh 9.7, Six1-Eya2 inh 5.6, VP16 counter -10.8%, p53 reactivator 2.6% and RORg inh inconclusive.
For CCCNC(=O)c1cc2c(c(-c3cccc(-c4ccccc4F)c3)n1)[C@H](CCO)N(C(=O)CC1CC1)C2 the results were CtBP-E1A inh -0.9 and Six1-Eya2 inh -9.0.
For Cc1ccc(-c2nc3ccccc3c(=O)n2O)cc1 the results were CtBP-E1A inh 5.4, Six1-Eya2 inh -4.5, VP16 counter 14.1µM*, p53 reactivator 4.5% and RORg inh inconclusive.
Screening CN(NS(=O)(=O)c1ccc(Cl)cc1)c1ncc(C(F)(F)F)cc1Cl returned CtBP-E1A inh 4.7, Six1-Eya2 inh 1.2, VP16 counter 3.16µM*, p53 reactivator 4.0% and RORg inh 2.24µM*.
For COC(=O)CCC(C)C1CCC2C3C(O)C[C@@H]4CC(O)CC[C@@]4(C)C3CC(O)[C@]12C (stereo partly drawn) the results were VP16 counter -2.4% and RORg inh 10.8%.
C=CCn1c(CSCc2ccccc2)nnc1SCC(=O)N1CCN(c2ccccc2)CC1 was read as CtBP-E1A inh 3.8, Six1-Eya2 inh -8.5, VP16 counter inconclusive, p53 reactivator -3.0% and RORg inh 28.2µM*.
CCCCCCNC(=O)CC(c1ccccc1)c1cc(Br)ccc1O (stereo not drawn) was read as CtBP-E1A inh -0.8, Six1-Eya2 inh -8.0, VP16 counter 10µM*, p53 reactivator -13.4% and RORg inh 2.82µM*.
Cc1ccccc1C(=O)Nc1cccc(C(=O)N/N=C/c2cc(Cl)cc([N+](=O)[O-])c2O)c1 was read as CtBP-E1A inh -73.0*, Six1-Eya2 inh inconclusive, VP16 counter 2.51µM*, p53 reactivator 4.8% and RORg inh 1.12µM*.
COc1cccc(C2=Nn3c(nnc3-c3ccccc3C)SC2)c1 was read as VP16 counter 15.8µM* and RORg inh inconclusive.
`CC(=O)c1cccc(NC(=S)NC(=O)c2cncc(Br)c2)c1` gave Six1-Eya2 inh 8.8, VP16 counter 17.8µM*, p53 reactivator inconclusive and RORg inh 10µM*.
For CC(=NNC(=S)N1CCN(C2CCCCCC2)CC1)c1ccccn1 the results were CtBP-E1A inh -0.3 and Six1-Eya2 inh -92.4*.
`Cc1nn(C)cc1/C=N\NC(=O)c1ccc2c(c1)c(C)c(C)n2Cc1ccccc1` gave CtBP-E1A inh -12.1, Six1-Eya2 inh -17.4, VP16 counter inconclusive, p53 reactivator 1.0% and RORg inh 15.8µM*.
Screening NC(=O)c1sc(-c2ccsc2)cc1NS(=O)(=O)c1ccc(C(F)(F)F)cc1 returned CtBP-E1A inh -7.6, Six1-Eya2 inh -0.5, VP16 counter -5.8%, p53 reactivator 7.9% and RORg inh -1.3%.
Screening Cc1cccc(C)c1N/C=C/c1onc(C)c1[N+](=O)[O-] returned CtBP-E1A inh -10.5, Six1-Eya2 inh 4.6, VP16 counter -2.0% and RORg inh 1.5%.
CN1/C(=C/C(=O)c2nc(S(C)(=O)=O)ncc2Cl)C(C)(C)c2ccccc21 was read as CtBP-E1A inh 13.8, Six1-Eya2 inh -14.1, VP16 counter 5.62µM*, p53 reactivator -54.2% and RORg inh 3.16µM*.
`Cc1ccc(S(=O)(=O)/N=C/c2c(O)ccc3ccccc23)cc1` gave Six1-Eya2 inh 10.2, VP16 counter inconclusive, p53 reactivator -6.2% and RORg inh 17.8µM*.
Screening O=c1c2ccccc2nc(COc2ccccc2)n1/N=C/c1cc([N+](=O)[O-])ccc1O returned CtBP-E1A inh -4.9, Six1-Eya2 inh -88.9*, VP16 counter 3.98µM*, p53 reactivator inconclusive and RORg inh 5.01µM*.
`Cc1ccc(C)c(NC(=O)C2CCCC2)c1` gave Six1-Eya2 inh 0.3.
`CC(C)(Oc1ccc(Cl)cc1)C(=O)NC1CC1` gave CtBP-E1A inh -7.6, Six1-Eya2 inh 7.8 and p53 reactivator -4.5%.
CCOC(=O)c1ccc(NC(=O)CCc2nc(-c3ccc(C)cc3)no2)cc1 was read as CtBP-E1A inh 8.6, Six1-Eya2 inh 4.4, VP16 counter 7.94µM*, p53 reactivator -4.1% and RORg inh inconclusive.
